# Source: PubChem (National Center for Advancing Translational Sciences (NCATS))
# This is a sample that favours compounds with a hit; in the whole collection about 3.2% have one here.
# Tau fibril FP: tau fibrillization inhibition (FP); P10636; K18 P301L tau heparin fibrillization, Alexa594 FP, 6 h; Potency, µM (top dose mostly 57.7 µM), inactives show at the top dose activity, negative = inhibition, hits mostly inhibitors; actives 0.39% (n = 280,000); AID 1468; note: potency is the fitted concentration of half-maximal effect; % is set by controls: 0 for no effect and ±100 for the full control effect; nearly all actives have a fitted effect of over 55% in size
# Target sequence (P10636 561-689 P618L limits assumed): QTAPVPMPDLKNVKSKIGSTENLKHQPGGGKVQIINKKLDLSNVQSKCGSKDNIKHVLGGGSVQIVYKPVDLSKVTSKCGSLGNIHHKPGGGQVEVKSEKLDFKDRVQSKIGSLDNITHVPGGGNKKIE
#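 Steps: dispense K18 P301L tau (15 uM plus 0.24 uM Alexa 594 tracer, final) in pH 7 sodium acetate; add compound; add heparin (20 uM final); incubate 6 hr, 37 C; add ThT (30 uM final); after 1 hr ambient, read FP.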
# Tau fluor cs: counter-screen for tau fibril formation inhibitors; tau K18 P301L Alexa594 fluorescence, heparin fibrillization; Potency, µM (highest dose often 57.7 µM), inactives show top-dose activity change, negative = decrease; actives 0.93% (n = 280,000); note: potency is the fitted concentration of half-maximal effect; % is set by controls: 0 for no effect and ±100 for the full control effect; nearly all actives have a fitted effect of over 55% in size
#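 Human K18 P301L tau (15 uM unlabeled plus 0.24 uM Alexa 594-labeled, final) in 100 mM sodium acetate pH 7 was mixed with compound and 20 uM heparin and incubated 6 hr at 37 C.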
# JMJD2E inh: blocks human JMJD2E demethylase activity. Potency, µM (highest dose often 57.1 µM), inactives show top-dose activity change, negative = inhibition, hits mostly inhibitors. JMJD2E catalytic domain, FDH-coupled NADH fluorescence (FDH is formaldehyde dehydrogenase). AID 2147. B2RXH2. actives 1.6% (n = 230,000); active = well fitted inhibition curve with a large enough effect, not every such curve was filed as active; inconclusive = small, poorly fitted or top-dose-only effect, or another doubt; inactive = no such curve, though single readings can be large or run the other way;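 note: potency is the fitted concentration of half-maximal effect; 0% = wells with enzyme and -100% = buffer wells without enzyme; nearly all actives have a fitted effect of over 50% in size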
# Target sequence (B2RXH2 1-337 limits assumed): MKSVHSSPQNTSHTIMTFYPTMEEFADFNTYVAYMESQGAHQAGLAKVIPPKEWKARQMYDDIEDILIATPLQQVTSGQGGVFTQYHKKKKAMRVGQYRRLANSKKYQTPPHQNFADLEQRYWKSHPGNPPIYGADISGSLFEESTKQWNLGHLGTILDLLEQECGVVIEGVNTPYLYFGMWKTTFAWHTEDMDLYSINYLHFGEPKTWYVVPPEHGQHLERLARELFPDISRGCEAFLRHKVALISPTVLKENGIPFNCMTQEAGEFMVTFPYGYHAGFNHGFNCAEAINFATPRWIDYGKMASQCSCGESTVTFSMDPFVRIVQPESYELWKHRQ
# Tau ThT inhib: tau fibrillization inhibition (ThT binding); P10636; actives 2.1% (n = 270,000); recombinant tau K18 P301L (four-repeat tau fragment), heparin-induced fibrillization, ThT fluorescence; Potency, µM (titrated, usually from 57.4 µM), for the others: at the highest dose activity, negative = inhibition, hits mostly inhibitors; note: potency is the fitted concentration of half-maximal effect; % is set by controls: 0 for no effect and ±100 for the full control effect; nearly all actives have a fitted effect of over 55% in size
#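 Recombinant human tau K18 fragment […] carrying P301L, 15 uM unlabeled plus 0.24 uM Alexa 594-labeled, was fibrillized with 20 uM heparin in 100 mM sodium acetate pH 7 for 6 hr at 37 C; 30 uM ThT fluorescence read after 1 hr.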
# CBFb RUNX1 block: CBF-beta/RUNX1 interaction disruption; Q01196+Q13951; AlphaScreen CBFb-His/RUNX1-biotin binding, biochemical; Potency, µM (top dose mostly 59.8 µM), for the others: at the top dose activity, negative = inhibition, hits mostly inhibitors; 230,000 tested, under 10 active; AID 1477; note: % of control where 0% means no effect
#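 CBFb-His/RUNX1-biotin, 30 nM each, preincubated 20 min RT; compound 15 min RT; Ni + streptavidin beads 50 ng each, 90 min RT; AlphaScreen read.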
# LMNA splice mod: modulators of lamin A splicing; HeLa LMNA splicing GFP/RFP minigene ratio, 48 h; Potency, µM (doses to about 46.1 µM), for inactives: top-dose ratio change, negative = inhibition, hits mostly inhibitors; actives 0.01% (n = 200,000); AID 1487; active = well fitted inhibition curve with a large enough effect in the signal ratio, with a control signal flat, not every such curve was filed as active; inconclusive = small, poorly fitted or top-dose-only effect, or effect the other way, or a change in a side signal; the % refers to the signal ratio; note: potency is the fitted concentration of half-maximal effect; % is set by controls: 0 for no effect and ±100 for the full control effect
#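 S3 HeLa stable clones carrying a lamin A-EGFP splicing minigene plus DsRed2 were seeded at 600 cells/well in Opti-MEM with 2% FBS, pin-dosed and incubated 48 h at 37°C. Acumen cytometry (488 nm) gave the GFP/RFP total-intensity ratio.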
# Numbers without * were called inactive; ? = inconclusive; / = no result shown; [ ] = another dose, or the depositor's remark. Unless noted, calls come from the whole dose curve; as a rule, active = well fitted curve in the direction sought with a large enough effect; inconclusive = small, poorly fitted or top-dose-only effect, or another doubt; inactive = no such curve, though single readings can be large; an effect the other way counts as inactive or inconclusive.
SMILES,Tau fibril FP,Tau fluor cs,JMJD2E inh,Tau ThT inhib,CBFb RUNX1 block,LMNA splice mod
COC(=O)CCC(=O)OC1(C)C(=O)C2=COC(c3ccc(OC)cc3)=CC2=C(Br)C1=O (centres undefined),?,-10%,4%,13µM*,-2%,/
Cc1cc(C)c2c(CC(=O)Nc3c(C(=O)c4ccc(F)cc4)oc4ccccc34)coc2c1,-6%,-5%,/,5%,/,/
Cc1ccc(NC(=O)NC2=NN(c3ccccc3)C(=O)/C2=C2/CCCN2C)cc1,?,?,-6%,?,4%,?
COc1cccc(-n2c(=O)c3sc4ccccc4c3n(CC(=O)Nc3cccc(Cl)c3)c2=O)c1,22µM*,?,/,12%,/,/
CC1=Nc2ccccc2/C1=C\c1nc(-c2ccc(F)cc2)oc1O,?,10µM*[quencher],?,7.1µM*,5%,11%
CNc1ccc(Br)cc(C(=O)/C=C/c2ccc(Cl)cc2Cl)c1=O,?,?,?,10µM*,?,?
O=C1NC(=Nc2ccc(O)cc2)S/C1=C/c1ccco1,-10%,?,-5%,?,-22%,/
Cc1ccc(NC(=O)Nc2nnc(CSCCOc3ccc(Cl)cc3)s2)cc1,?,-25%,9%,-3%,1%,?
CCCC1=NN2C(=N)/C(=C\c3cc(C)n(-c4cccc(C)c4)c3C)C(=O)N=C2S1,-3%,2%,8.9µM*,-14%,6%,4%
Cc1ccc(O)c(N=NC2=C(O)CC(C)(C)CC2=O)c1,-3%,-13%,0.56µM*,?,-24%,?
Clc1cccc(N/N=C(\Cc2nc3ccccc3[nH]2)c2ccccc2)c1,?,7.1µM*[quencher],-17%,?,-11%,-27%
CC[C@H](C)[C@H](NC(=O)[C@H](CC(C)C)NC(=O)[C@H](CO)NC(=O)[C@H](CCC(=O)O)NC(=O)[C@H](CC(C)C)NC(=O)[C@H](Cc1ccc(O)cc1)NC(=O)[C@H](CCCCN)NC(=O)[C@H](CCCCN)NC(=O)[C@H](C)NC(=O)[C@H](CO)NC(=O)[C@H](CC(C)C)NC(=O)[C@H](CCC(N)=O)NC(=O)CNC(=O)[C@H](CC(C)C)NC(=O)[C@H](CC(C)C)NC(=O)[C@H](CCCNC(=N)N)NC(=O)[C@H](CO)NC(=O)[C@H](Cc1ccccc1)NC(=O)[C@H](CC(=O)O)NC(=O)[C@H](CO)NC(=O)[C@@H](NC(=O)[C@H](Cc1ccccc1)NC(=O)[C@@H](NC(=O)CNC(=O)[C@H](CC(=O)O)NC(=O)[C@H](C)NC(=O)[C@@H](N)Cc1cnc[nH]1)C(C)C)[C@@H](C)O)C(N)=O,/,/,/,/,16%,/
CC(=C1C(=O)c2ccccc2C1=O)N1CCC(C(N)=O)(N2CCCCC2)CC1,-9%,-20%,?,32µM*,-6%,4%
COc1ccc(CNC(=O)C(Cc2ccccc2)NS(=O)(=O)c2ccc3c(c2)CCN3C(C)=O)cc1 (centres undefined),-1%,-13%,/,-10%,/,/
CS(=O)(=O)n1nc(-c2ccc(Cl)cc2)nc1N,-11%,-15%,?,-13%,8%,-8%[46 µM]
COc1ccc(Nc2nc(C)nc(N)c2S(=O)(=O)c2ccccc2)cc1,-10%,3%,/,13%,/,/
Cn1c(C(C#N)C2=C(Cl)C(=O)N(c3ccccc3)C2=O)nc2ccccc21 (centres undefined),?,16µM*[quencher],-22%,13µM*,?,3%
CCCCc1nc2ccccc2n2c(-c3ccc(C)cc3)c3c(=O)n(C)c(=O)n(C)c3c12,6%,-16%,/,?,/,/
CCOC(=O)C1(C)/C(=N/Nc2cccc(Cl)c2)C(=O)C(=O)N1c1ccccc1 (centres undefined),-4%,-16%,-11%,20µM*,-2%,?
COc1ccc(NC(=O)Cn2cc(C(=O)c3ccc(C)c(C)c3)c(=O)c3cc(OC)ccc32)cc1,?,-13%,/,-7%,/,/
COCc1cc(C)nc(OCC(=O)N/N=C/c2cccc(OC)c2)c1C#N,2%,-7%,?,-11%,2%,-1%
O=C(Cc1ccc2c(c1)OCCO2)c1c(O)cc(O)cc1O,8%,-29%,-7%,-14%,-4%,?
NC(CCC(=O)N[C@@H](CS)C(=O)NCC(=O)O)C(=O)O (some centres undefined),?,-18%,?,32µM*,23%,?
Cc1cccc2sc(NC(=O)C3CCN(S(=O)(=O)c4cc([N+](=O)[O-])ccc4Cl)CC3)nc12,11%,?,13µM*,?,4%,?
CC(=O)c1ccc2c(c1)N(C)c1ccccc1S2,13%,?,6%,10µM*,2%,?
SMILES,Tau fibril FP,Tau fluor cs,JMJD2E inh,Tau ThT inhib,CBFb RUNX1 block,LMNA splice mod
COC(=O)CSC1=NS(=O)(=O)c2ccccc21,-9%,-8%,-1%,-15%,6%,4%
CC(C)(C)OC(=O)C1=NOC2(C=CC(=O)C=C2)C1,?,-11%,-11%,13µM*,-6%,/
COc1c(Cl)cc(Cl)cc1/C=C(\C#N)c1nc2ccccc2[nH]1,-4%,-9%,/,-4%,/,?
N#Cc1c(/N=C/c2cccs2)sc2c1CCC2,-3%,-23%,-2%,2.8µM*,-16%,3%
O=C(CCN1C(=O)/C(=C/C=C/c2ccccc2)SC1=S)Nc1nc2ccccc2s1,5%,-22%,16%,3.5µM*,-8%,-10%
Cc1cccc(OCC(=O)Nc2ccc3nc(Nc4cccc(Cl)c4)cc(C)c3c2)c1,-7%,?,/,?,/,?
CCC(C)C(NC(=O)C(Cc1ccc(O)cc1)NC(=O)C(N)C(C)C)C(=O)NC(Cc1cnc[nH]1)C(=O)N1CCCC1C(=O)NC(Cc1ccccc1)C(=O)O (centres undefined),/,/,/,/,18%,/
CCOc1ccc(CNC(=O)C2CCN(S(=O)(=O)N3CCCCC3)CC2)cc1,-9%,-12%,/,-4%,/,-3%[46 µM]
CCCSc1nc(O)c(C(c2ccc(OC)c(O)c2)c2c(O)nc(SCCC)n(C)c2=O)c(=O)n1C,?,-16%,-14%,4µM*,9%,11%
O=C(Cn1c(=O)n(Cc2nc(-c3ccccc3)no2)c(=O)c2ccccc21)Nc1cccc(Cl)c1,28µM*,-27%,/,?,/,/
